Laboratory results reported in PubChem BioAssay AID651784 (National Center for Advancing Translational Sciences (NCATS), 2012).
Records with an inconclusive call do not appear. The source made the active and inactive calls. Calls come from the whole dose curve; as a rule, active = well fitted inhibition curve with a large enough effect; inconclusive = small, poorly fitted or top-dose-only effect; inactive = no such curve, though single readings can be large or run the other way.
Potency is the fitted concentration of half-maximal effect.

Test: Acumen qHTS Assay for Inhibitors of the mTORC1 Signaling Pathway in MEF (Tsc2-/-, p53-/-) Cells: Hit Validation;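 note: phospho-rpS6 Ser235/236 immunofluorescence normalized to propidium iodide cell count; nearly all actives have a fitted effect of over 65% in size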;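 for activity change, negative = inhibition: cells exposed to compound for 24 hours; plate controls were DMSO for no effect and 7.5 nM rapamycin control for full effect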
Settings: Acumen imaging; activity change, negative = inhibition: at 37.3 µM (top of the series)
Nc1nnc(SCC(=O)Nc2cccc(F)c2)s1 showed an activity change, negative = inhibition of 16.3%.
For Cc1ccc(O)c(C(CC(=O)NCC2(c3ccccc3)CCCC2)c2ccccc2)c1 (configuration not stated), the activity change, negative = inhibition was 2.09%.
Compound CCC(C)Sc1oc(-c2ccco2)nc1S(=O)(=O)c1ccc(C)cc1 (configuration not stated) has an activity change, negative = inhibition of 3.02%.
With Cc1ccccc1Oc1nc2ccccn2c(=O)c1/C=C(\C#N)c1nc2ccccc2[nH]1 the activity change, negative = inhibition was 2.47%.
Compound CCc1nn(CC(=O)NCc2ccccc2Cl)c(=O)c2cccn12 has an activity change, negative = inhibition of 3.65%.
With CCN1CCOC(=O)C1CC(=O)Nc1cc(Cl)ccc1C (configuration not stated) the activity change, negative = inhibition was -93.4%.
In the case of CCCCN(C)CCNC(=O)c1cc2c(=O)n(C)c3ccccc3c2n1C, the activity change, negative = inhibition was -0.172%.
Compound COc1ccc(N(C)C(=O)c2cc(S(=O)(=O)N3CCc4ccccc43)cn2C)c(OC)c1 has an activity change, negative = inhibition of 18.7%.
In the case of COc1ccc(OCC(=O)NCc2ccc3c(c2)CCN3C(=O)c2ccccc2)cc1, the Potency was 16.5 µM (active).
In the case of COc1cc(Cl)c(C)cc1Nc1c2c(nc3ccccc13)CCC2, the Potency was 0.927 µM (active).
In the case of COc1ccc(OCC(=O)NCc2ccc3c(c2)CCN3C(=O)c2cccc(C)c2)cc1, the activity change, negative = inhibition was -87.8%.
With Cc1ccc(NC(=O)c2nc(S(=O)(=O)Cc3cccc(C)c3)ncc2Cl)cc1 the activity change, negative = inhibition was -108%.
Compound O=C(CN1C(=O)C(c2ccc(F)cc2)=NC12CCCCCC2)Nc1ccccc1Cl has an activity change, negative = inhibition of 12.4%.
With COc1ccc(CNC(=O)c2cccc(N3CCCS3(=O)=O)c2)cc1OC the Potency was 5.21 µM (active).
With CCS(=O)(=O)c1ncc(Cl)c(C(=O)Nc2ccc(S(=O)(=O)N(C)c3ccccc3)cc2)n1 the Potency was 1.47 µM (active).
Compound CC1C(=O)Nc2ccc(S(=O)(=O)Nc3ccccc3Br)cc2NC1=O (configuration not stated) has an activity change, negative = inhibition of 8.5%.
CCc1nnc(SC(CC)C(=O)Nc2cccc(OC)c2)c2cc3oc(C)cc3n12 (configuration not stated) showed an activity change, negative = inhibition of -6.5%.
CC(=O)N1CCCc2cc(S(=O)(=O)N(Cc3ccccc3)C(C)C)ccc21 showed an activity change, negative = inhibition of -22.8%.
In the case of COc1ccccc1C1C=C(c2ccc(Cl)cc2)Nc2nc(-c3ccc(Cl)cc3)nn21 (configuration not stated), the activity change, negative = inhibition was -9.46%.
Work on Cc1cccc(N(C)S(=O)(=O)c2ccc(-c3cc(C)no3)s2)c1 yielded an activity change, negative = inhibition of -13.9%.
With CC(C)CCNc1nc(Nc2ccccc2)c2cnn(C)c2n1 the activity change, negative = inhibition was 17.1%.
For COc1ccc(N2CCN(C(=O)C(C)n3nc(C)c4sc5ccccc5c4c3=O)CC2)cc1 (configuration not stated), the activity change, negative = inhibition was 1.14%.
